Experimental data from the supplement of paper PMC10338343.
± gives the standard deviation.

What was measured:
[1] = tested on: MILI (PIWIL2) piRISC loaded with L1MC piRNA (26 nt); assay: pre-steady-state target cleavage rate (min^-1); guide: L1MC piRNA 5'p-UAACUAAAUACUAUGCAAGCUGUAGG; higher = faster piRNA-guided slicing of the target
How it was run: (§1)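 Cleave-'n-Seq: a transcribed, DNA-blocked target RNA library (0.1 nM) was mixed with 1 nM active affinity-purified piRISC carrying one synthetic guide, with or without 500 nM GTSF1 partner protein, in HEPES–potassium acetate buffer at 33 °C for 0–8 or 0–960 min. Uncleaved targets were sequenced and normalised to depth and to weakly complementary targets. Three trials were pooled, and k3 was capped at 0.0001 min^-1. The pre-steady-state cleavage rate came from a burst-and-steady-state fit.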

[2] = tested on: EfPiwi piRISC loaded with L1MC piRNA (26 nt); assay: pre-steady-state target cleavage rate (min^-1); auxiliary factor: 500 nM Ephydatia muelleri Gtsf1; guide: L1MC piRNA 5'p-UAACUAAAUACUAUGCAAGCUGUAGG; MIWI and MILI are mouse PIWI proteins and EfPiwi is from a freshwater sponge; tags in brackets are library labels; higher = faster piRNA-guided slicing of the target
How it was run: as §1

[3] = auxiliary factor: 500 nM mouse GTSF1
[4] = auxiliary factor: none (no GTSF1)

UCCUGCUACAGGUAGCAUAGUAUUUAGUUA
pre-steady-state target cleavage rate [1, 3]: 0.367 ± 0.031 | pre-steady-state target cleavage rate [1, 4]: 0.00651 ± 0.0037 | pre-steady-state target cleavage rate [2]: 0.0207 ± 0.0042

UCCUCCUACAGCUUGACAUAGUAUUUAGUUA
pre-steady-state target cleavage rate [1, 3]: 0.267 ± 0.018 | pre-steady-state target cleavage rate [1, 4]: 0.00554 ± 0.0024 | pre-steady-state target cleavage rate [2]: 0.016 ± 0.0056

UCCUGCUACGGCUUGCAUAGUAUUUAGUUA
pre-steady-state target cleavage rate [1, 3]: 0.276 ± 0.021 | pre-steady-state target cleavage rate [1, 4]: 0.00977 ± 0.0025 | pre-steady-state target cleavage rate [2]: 0.00972 ± 0.0027

UCCUGGUACAGCUUGCAUAAUAUUUAGUUA
pre-steady-state target cleavage rate [1, 3]: 0.338 ± 0.068 | pre-steady-state target cleavage rate [1, 4]: 0.0064 ± 0.0032 | pre-steady-state target cleavage rate [2]: 0.00307 ± 0.0027

UCCUGGAAGCAGCUUGCAUAGUAUUUAGUUA
pre-steady-state target cleavage rate [1, 3]: 0.259 ± 0.016 | pre-steady-state target cleavage rate [1, 4]: 0.0136 ± 0.0032 | pre-steady-state target cleavage rate [2]: 0.0569 ± 0.013

UCCUGGUACUGCUUGCAUAGUAUUUAGUUA
pre-steady-state target cleavage rate [1, 3]: 0.174 ± 0.023 | pre-steady-state target cleavage rate [1, 4]: 0.0139 ± 0.0037 | pre-steady-state target cleavage rate [2]: 0.0105 ± 0.0034

UCCUCCAACAGCUUGCAUAGUAUAUAGUUA
pre-steady-state target cleavage rate [1, 3]: 0.234 ± 0.027 | pre-steady-state target cleavage rate [1, 4]: 0.0056 ± 0.0022 | pre-steady-state target cleavage rate [2]: 0.00628 ± 0.0027

UCCUGGUACAGCUUGCUUAGUAAUUAGUUA
pre-steady-state target cleavage rate [1, 3]: 0.128 ± 0.036 | pre-steady-state target cleavage rate [1, 4]: 0.0116 ± 0.0032 | pre-steady-state target cleavage rate [2]: 0.00675 ± 0.0033

UCCUCCUAUCAGCUUGCAUAGUAUUUAGUUA
pre-steady-state target cleavage rate [1, 3]: 0.322 ± 0.015 | pre-steady-state target cleavage rate [1, 4]: 0.00786 ± 0.0023 | pre-steady-state target cleavage rate [2]: 0.0677 ± 0.018

UCCUCCUUCAGCUUGCAUAGUUUUUAGUUA
pre-steady-state target cleavage rate [1, 3]: 0.0603 ± 0.0091 | pre-steady-state target cleavage rate [1, 4]: 0.00556 ± 0.0016 | pre-steady-state target cleavage rate [2]: 0.00713 ± 0.0023

UCCUGGAUGUCGAUGCAUAGUAUUUAGUUA [g2:g17:cont:t1A]
pre-steady-state target cleavage rate [1, 3]: 0.124 ± 0.017 | pre-steady-state target cleavage rate [1, 4]: 0.0067 ± 0.0017 | pre-steady-state target cleavage rate [2]: 0.00648 ± 0.0023

UCCUGCUAGUCCUUGCAUAGUAUUUAGUUA
pre-steady-state target cleavage rate [1, 3]: 0.0977 ± 0.016 | pre-steady-state target cleavage rate [1, 4]: 0.00689 ± 0.0019 | pre-steady-state target cleavage rate [2]: 0.00428 ± 0.0023

UCCUCCUACAGCUGUGCAUAGUAUUUAGUUA
pre-steady-state target cleavage rate [1, 3]: 0.321 ± 0.017 | pre-steady-state target cleavage rate [1, 4]: 0.00714 ± 0.0025 | pre-steady-state target cleavage rate [2]: 0.0425 ± 0.015

UCCUGGUUCAGCUUGCAUAGUAUUUUGUUA
pre-steady-state target cleavage rate [1, 3]: 0.16 ± 0.03 | pre-steady-state target cleavage rate [1, 4]: 0.00444 ± 0.0036 | pre-steady-state target cleavage rate [2]: 0.00528 ± 0.0032

UCCUGGAUGAGCUUGCAUAGUACUUAGUUA
pre-steady-state target cleavage rate [1, 3]: 0.127 ± 0.018 | pre-steady-state target cleavage rate [1, 4]: 0.00646 ± 0.0022 | pre-steady-state target cleavage rate [2]: 0.0106 ± 0.0037

UCCUGGAAGACCUUGCAUAGUAUUUAGUUA
pre-steady-state target cleavage rate [1, 3]: 0.212 ± 0.02 | pre-steady-state target cleavage rate [1, 4]: 0.00774 ± 0.0029 | pre-steady-state target cleavage rate [2]: 0.00668 ± 0.003

UCCUGGAUGUCGCUGCAUAGUAUUUAGUUA
pre-steady-state target cleavage rate [1, 3]: 0.0516 ± 0.0095 | pre-steady-state target cleavage rate [1, 4]: 0.00769 ± 0.0026 | pre-steady-state target cleavage rate [2]: 0.00471 ± 0.0025

UCCUGGUACAGCUUGCAUGGUAUUUAGUUA
pre-steady-state target cleavage rate [1, 3]: 0.298 ± 0.021 | pre-steady-state target cleavage rate [1, 4]: 0.0136 ± 0.0044 | pre-steady-state target cleavage rate [2]: 0.00828 ± 0.0033
